Only some compounds are listed: those with a hit (about 3.1% of all), similar ones and a draw of the others.
HIF activator: HIF pathway transcriptional activation. U2OS HRE-luciferase reporter, luminescence; normalized: DMSO 0%, desferrioxamine 100%. activation, % at 7.5 µM (by protocol). hit rate 0.32% among 300,000;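 active = mean activation of at least 10% of the iron chelator positive control signal, with at least half of replicates also reaching 10%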
HSF1 inh: HSF1 inhibition; hit rate 0.77% among 300,000; activity change, negative = inhibition, % at 7.5 µM (by protocol); NIH3T3-HGL HSE-luciferase, MG132-induced, luminescence 8 h; stronger effect = lower value;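 active = more than half of replicate wells show activity change below -50%, luminescence cut by over half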;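 also: luciferase reports HSF-1 transcriptional activity via heat shock element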
HSF-1 act: increases HSF-1 driven luciferase reporter signal | NIH3T3-HGL HSF-1 luciferase reporter, MG132, 8 h; 100% = twice DMSO control signal | activation, % at 9 µM | hit rate 1.7% among 300,000 | AID 504408;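 active = mean replicate activation of at least 50% with a set share of replicates each reaching 50%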
HSP90 inh: inhibitors of HSP90 luciferase refolding in rabbit reticulocyte lysate. luciferase refolding luminescence, 3 h. inhibition, % at 5.6 µM. AID 1789. hit rate 0.91% among 290,000;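 active = inhibition above the screen-wide mean plus 3 SD, computed separately per campaign, cut at about 16% in these data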;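 also: inhibitors lower the luminescence because luciferase stays unfolded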
ARNT TACC3 PPI: ARNT/TACC3 interaction disruption | hit rate 0.66% among 390,000 | Q9Y6A5 | AlphaScreen His-ARNT PAS-B/GST-TACC3 binding, luminescence; TACC3 fragment carries E629A point mutation | inhibition, % at 9.99 µM;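 active = mean inhibition of replicates at least 50% and at least half of replicates each reaching 50%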
ARNT Alpha ctr-1: AlphaScreen artifact in ARNT/TACC3 counter-screen; shares compounds with ARNT TACC3 PPI; His-ARNT PASB-GST AlphaScreen artifact counter-screen, luminescence; AC50, µM (doses to about 68 µM); hit rate 50% among 1,200;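 active = every separate test run was called active for a drop in luminescence, with AC50 within twice the top valid dose, actives reach about 71 µM in these data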
ARNT Alpha ctr-2: counter-screen for ARNT-TACC3 inhibitors: AlphaScreen artifacts | shares compounds with ARNT TACC3 PPI | Dual-tagged His-ARNT PASB-GST AlphaScreen artifact counter-screen | AC50, µM | hit rate 70% among 45;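 active = luminescence drop, with half-maximal potency fitted within twice the sample's top valid dose, cut at about 70 µM in these data; inactive = the rest, including signal moving the wrong way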
Hits are given with their value; n = inactive; x = not tested or not shown; + = active, no number; ! = not confirmed by another sample.

SMILES	HIF activator	HSF1 inh	HSF-1 act	HSP90 inh	ARNT TACC3 PPI	ARNT Alpha ctr-1	others
CCOC(=O)c1sc(NC(=O)CCN2CCN(CC)CC2)c(C(=O)OCC)c1C	n	n	n	n	n	x
O=C(c1ccccn1)N1CC[C@@H]2[C@H](CO)Nc3ccc(Br)cc3[C@@H]21	x	x	x	x	77	45µM
CCS(=O)(=O)Nc1cccc(-c2nc3cccnc3s2)c1	n	n	n	n	n	x
COCCNC(=O)C[C@@H]1C[C@@H]2c3cc(NC(=O)c4cccnc4)ccc3O[C@@H]2[C@@H](CO)O1	x	x	x	x	n	x
COc1cc(OC)c2c(-c3ccccc3)cc(=O)oc2c1C(CCN1CCCCC1)c1ccc(N(C)C)cc1 (stereo not drawn)	n	n	n	x	44	12µM
O=C(O)c1c[nH]c2c([N+](=O)[O-])cccc2c1=O	x	x	x	x	48.7	n
Cc1cc(C)c(/C=N/NC(=O)c2nnn(-c3nonc3N)c2CN2CCC(C)CC2)c(C)c1	n	n	n	n	n	x
CCOC(=O)c1cccc(NC(=O)CCS(=O)(=O)c2cccs2)c1	n	n	n	n	n	x
CCOc1cc2c(C#N)c(N3CCOCC3)nc(N)c2c(N)n1	n	n	n	x	30	n
Cc1ccc(OCc2nc(-c3ccccn3)n[nH]2)cc1	n	n	n	n	x	x
COc1ccc(S(=O)(=O)Nc2ccc3c(c2)C(=O)N([C@H](C)CO)C[C@H](C)[C@H](CN(C)S(=O)(=O)c2ccc(C)cc2)O3)cc1	x	x	x	x	52	n
NC(=O)c1[nH]cnc1N	n	n	n	n	69!	n
COc1cccc(/C=N/Nc2nc3ccccc3[nH]2)c1O	11	n	n	n	58	n
COC(=O)C[C@@H]1CC[C@@H]2[C@H](COc3ccc(NC(=O)Nc4cccc(C)c4)cc3C(=O)N2C)O1	x	x	x	x	n	x
C[C@@H]1CN([C@H](C)CO)S(=O)(=O)c2ccc(C3=CCCC3)cc2O[C@H]1CN(C)Cc1ccccn1	x	x	x	x	17	51µM
O=c1cc(-c2ccc(O)cc2)oc2c(O)c(O)c(O)c(O)c12	x	x	x	n	53	n
C#CCOCCOCCOCCNc1nc(N2CCN(C(=O)[C@H](CCC(=O)O)n3cc([C@@H](N)CCCCN)nn3)CC2)nc(N2CCN(C(=O)[C@H](CCCCN)n3cc([C@@H](N)CC(N)=O)nn3)CC2)n1	x	x	x	x	51	n
COc1ccccc1OCc1nnc(SCC(=O)N2CCCC2)o1	n	n	n	n	n	x
CC(=O)NC(C)c1cc(Cl)c2cccnc2c1O (stereo not drawn)	x	x	x	x	52	36µM
CCNC(=O)[C@H]1[C@H](CO)[C@H]2Cn3c(ccc(/C=C/c4ccccc4)c3=O)[C@@H]1N2	x	x	x	x	n	x
O=C(C[C@@H]1CC[C@@H](NC(=O)c2ccccc2)[C@H](CO)O1)Nc1ccc(-c2ccccc2)cc1	x	x	x	x	54	n
C[C@@H]1CN([C@H](C)CO)C(=O)c2cc(NC(=O)Nc3ccc(C(F)(F)F)cc3)ccc2O[C@@H](C)CCCCO[C@@H]1CN(C)Cc1ccc(Cl)c(Cl)c1	x	x	x	x	n	x
Fc1ccc(/C=N/Nc2ncnc3nc[nH]c23)cc1F	n	n	n	n	52	n
O=C(N[C@@H]1CC[C@H](CCn2cc(-c3ccccn3)nn2)O[C@@H]1CO)c1ccncc1	x	x	x	x	66	33µM
COc1cccc(Nc2nnc(SCc3cc([N+](=O)[O-])cc4c3OCOC4)s2)c1	n	n	n	n	n	x
SMILES	HIF activator	HSF1 inh	HSF-1 act	HSP90 inh	ARNT TACC3 PPI	ARNT Alpha ctr-1	others
COC(=O)C1=C(C)N(CCc2ccc(OC)cc2)C(=O)C1	n	n	n	n	n	x
CC1CCCN(S(=O)(=O)c2ccc(C(=O)Nc3nnc(C4=COCCO4)o3)cc2)C1 (stereo not drawn)	n	n	n	n	n	x
O=C(CSc1ccc(-c2ccccn2)nn1)NC1CCCC1	n	n	n	n	59	18µM
CCOc1ccc2[nH]c3c(NCCN(C)C)ncnc3c2c1	n	n	n	n	n	x
CC(Oc1cccc(Cl)c1)C(=O)Nc1nc(-c2ccccn2)cs1 (stereo not drawn)	n	n	n	x	53	n
COc1ccc(S(=O)(=O)N(C)C[C@@H]2Oc3ccc(NC(=O)Cn4cnnn4)cc3CC(=O)N([C@H](C)CO)C[C@H]2C)cc1	x	x	x	x	n	x
NS(=O)(=O)c1ccc(CCNC(=O)COC(=O)c2ccc([N+](=O)[O-])o2)cc1	x	x	x	x	71	n
O=C(C1CC1)N1CCc2cc(Br)cc(S(=O)(=O)NCc3ccccn3)c21	n	n	n	n	52	n
Cc1noc(C)c1NC(=O)Nc1ccc2c(c1)CC(=O)N([C@@H](C)CO)C[C@@H](C)[C@H](CN(C)S(=O)(=O)c1ccc(F)cc1)O2	x	x	x	x	n	x
O=C(C[C@@H]1CC[C@H](NC(=O)Nc2cc(F)ccc2F)[C@@H](CO)O1)Nc1ccc(-c2ccccc2)cc1	x	x	x	x	54	n
COc1cc(CNCc2ccccn2)ccc1OCc1c(Cl)cccc1Cl	n	n	n	n	56	n
Cc1cccc(NC(=O)CSc2ccc(-c3ccccn3)nn2)c1C	n	n	n	n	55	30µM	ARNT Alpha ctr-2=23
Cc1ccccc1-c1ccc([C@H]2[C@H](CO)N3CCCCN(C(=O)CN4CCOCC4)C[C@@H]23)cc1	x	x	x	x	n	x
CCN(CC(=O)NCc1cccs1)CC(=O)Nc1cccc(S(N)(=O)=O)c1	x	x	x	x	26	n
CC1CC(C)CN(S(=O)(=O)c2ccc(C(=O)Nc3nnc(C4=COCCO4)o3)cc2)C1 (stereo not drawn)	x	x	x	x	x	x	ARNT Alpha ctr-2=n
CNC[C@H]1Oc2ccc(NS(=O)(=O)c3ccc(C)cc3)cc2C(=O)N([C@@H](C)CO)C[C@@H]1C	x	x	x	x	n	x
CN1C(=O)c2cc(NC(=O)Nc3ccccc3F)ccc2OC[C@H]2O[C@@H](CC(=O)NCCc3ccncc3)CC[C@@H]21	x	x	x	x	n	x
C[C@H](CO)N1C[C@H](C)[C@H](CN(C)Cc2cccnc2)Oc2cc(C#CCN(C)C)ccc2S1(=O)=O	x	x	x	x	+	n
CC1CCN(S(=O)(=O)c2ccc(C(=O)Nc3nnc(C4CC4)o3)cc2)CC1	n	n	n	n	n	x	ARNT Alpha ctr-2=n
O=C(NCCCn1ccnc1)C(F)(F)C(F)(F)C(=O)NCCCn1ccnc1	n	n	n	n	50.6	n
COc1cc(/C=N/Nc2nn3cnnc3c3ccccc23)ccc1O	n	n	n	n	50	n
O=C(C[C@@H]1C=C[C@H](NC(=O)Nc2ccc(F)cc2)[C@H](CO)O1)NCCN1CCCC1	x	x	x	x	n	x
COc1ccccc1CN1[C@@H]2c3cccc(=O)n3C[C@@H]2[C@@H](CO)[C@@H]1C(=O)NCCc1ccncc1	x	x	x	x	n	x
CC(C)CC#Cc1cnc2c(c1)C(=O)N([C@H](C)CO)C[C@@H](C)[C@H](CN(C)C(=O)CN1CCOCC1)O2	x	x	x	x	n	x
O=C(O)C1Nc2c(O)cc(Cl)c([N+](=O)[O-])c2C2C=CCC12 (stereo not drawn)	n	n	n	n	57.6	31.5µM
Cc1ccc(S(=O)(=O)Nc2ccc3c(c2)C(=O)N([C@@H](C)CO)C[C@H](C)[C@@H](CN(C)C(=O)Nc2ccc(F)cc2)OCCCC[C@@H](C)O3)cc1	x	x	x	x	n	x
O=C(C[C@H]1CC[C@@H](NC(=O)c2cccnc2)[C@H](CO)O1)NCc1ccncn1	x	x	x	x	n	x
